The list is not random: actives were taken first. Their share in the collection is about 3.8%.
MBNL1 CUG block: qHTS Assay for Inhibitors of MBNL1-poly(CUG) RNA binding; TR-FRET MBNL1-His/biotin-(CUG)12 binding, 665/545 ratio; Potency, µM (series often up to 57.5 µM), without a hit: at the highest dose activity change, negative = inhibition, actives largely listed as inhibitors; actives 0.036% (n = 280,000); AID 2675, 2010; active means well fitted inhibition curve with a large enough effect in the signal ratio, with a control signal flat, not every such curve was filed as active; inconclusive means small, poorly fitted or top-dose-only effect, or effect the other way, or a change in a side signal; inactive means no such curve, though single readings can be large or run the other way; the % refers to the signal ratio; further: potency means the concentration at half of the fitted maximal effect; on the % scale 0 is the no-effect control and ±100 the full control effect
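His-tagged MBNL1 binding to biotinylated (CUG)12 RNA was measured by TR-FRET using terbium anti-His antibody (0.055 ng/ul final) and streptavidin-XL665 (5 nM final). Compounds were titrated 92 nM to 58 uM; 60 min at room temperature.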
CBFb RUNX1 block: qHTS Assay for Compounds Blocking the Interaction Between CBF-beta and RUNX1 for the Treatment of Acute Myeloid Leukemia; Potency, µM (highest dose often 59.8 µM), for inactives: at the top dose activity, negative = inhibition, usual class: inhibitors; AID 1477, 2009; AlphaScreen CBFb-His/RUNX1-biotin binding, biochemical; 230,000 tested, under 10 active; Runt-related transcription factor 1 (Homo sapiens) + Core-binding factor subunit beta …; further: % of control where 0% means no effect
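His-tagged CBF-beta and biotinylated RUNX1 (30 nM each) were premixed 20 min at room temperature, exposed to compound for 15 min, then given nickel-chelate and streptavidin AlphaScreen beads (50 ng each). After 90 min, AlphaScreen signal was read.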
KCNH2 3.1 inh: qHTS for Inhibitors of KCHN2 3.1: Mutant qHTS; Potassium voltage-gated channel subfamily H member 2, brain isoform KCNH2 3.1 (human); U2OS KCNH2 3.1, thallium flux FluxOr; stronger effect = lower value; activity change, % (tested at about 1.8 µM); actives 0.95% (n = 340,000); AID 720553, 2013;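 active means maximum activity change below -70%; inconclusive means maximum activity change from -70% to -50%; inactive means maximum activity change above -50%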;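 further: thallium influx rate constant from kinetic fluorescence after stimulation buffer; on the % scale 0 is the no-effect control and ±100 the full control effect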
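Kinetic fluorescence (2 min after stimulation buffer) measures Tl+ influx through KCNH2 3.1 expressed by viral transduction in U2OS cells; the rate constant is normalized against DMSO controls serving as positive and negative references.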
PLK1 PBD inh: qHTS for Inhibitors of PLK1-PDB (polo-like kinase 1 - polo-box domain): Primary Screen; Serine/threonine-protein kinase PLK1 (Homo sapiens), P53350; Plk1 PBD binding of FITC phosphopeptide, fluorescence polarization; Potency, µM, inactives show max response, negative = inhibition, usual class: inhibitors; actives 2.8% (n = 360,000); AID 720504, 2013; further: potency means the concentration at half of the fitted maximal effect; series mostly up to about 57 µM; on the % scale 0 is the no-effect control and ±100 the full control effect; nearly all actives have a fitted effect of over 65% in size
KCNH2 WT inh: qHTS for Inhibitors of KCHN2 3.1: Wildtype qHTS; U2OS, BacMam KCNH2, thallium flux FluxOr; stronger effect = lower value; activity change, % at 1.84 µM; actives 0.37% (n = 340,000);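 active means maximum activity change below -70%; inconclusive means maximum activity change between -70% and -50%; inactive means maximum activity change above -50%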; further: on the % scale 0 is the no-effect control and ±100 the full control effect
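U2OS cells transduced with wild-type KCNH2 virus are loaded with FluxOr dye for 45 min, and thallium flux is measured in kinetic reads before and after stimulation buffer. Rate constants are normalized to DMSO controls.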
VDR inh: Inhibitors of the vitamin D receptor (VDR): qHTS. actives 0.93% (n = 400,000). VDR-SRC2-3 peptide fluorescence polarization, 2 h. Vitamin D3 receptor (Homo sapiens), P11473. Potency, µM, for inactives: max response, negative = inhibition, usual class: inhibitors. AID 504847, 2011; further: potency means the concentration at half of the fitted maximal effect; on the % scale 0 is the no-effect control and ±100 the full control effect
Target sequence (P11473 whole entry, looked up): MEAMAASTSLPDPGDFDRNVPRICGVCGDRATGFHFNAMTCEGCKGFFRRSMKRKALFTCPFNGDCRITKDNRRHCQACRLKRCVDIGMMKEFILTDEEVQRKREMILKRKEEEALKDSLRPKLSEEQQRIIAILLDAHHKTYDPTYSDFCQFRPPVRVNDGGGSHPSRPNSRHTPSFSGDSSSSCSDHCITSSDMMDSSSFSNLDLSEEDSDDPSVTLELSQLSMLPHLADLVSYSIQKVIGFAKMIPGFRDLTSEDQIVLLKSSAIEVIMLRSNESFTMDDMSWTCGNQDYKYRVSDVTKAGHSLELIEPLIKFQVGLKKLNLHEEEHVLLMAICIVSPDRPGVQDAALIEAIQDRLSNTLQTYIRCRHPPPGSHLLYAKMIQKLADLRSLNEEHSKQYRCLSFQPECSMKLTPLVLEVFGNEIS
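After 23 nl compound addition and a short centrifugation, plates sat for 2 hours at ambient temperature; polarization of fluorescence then indicated loss of VDR binding to peptide SRC2-3.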
An asterisk follows results filed as active; ? = inconclusive; nt = not tested or not shown; [ ] = another dose, or the depositor's remark. Unless noted, the call rests on the fitted dose curve; in most records, active means well fitted curve in the direction sought with a large enough effect; inconclusive means small, poorly fitted or top-dose-only effect, or another doubt; inactive means no such curve, though single readings can be large; an effect the other way counts as inactive or inconclusive.

SMILES	MBNL1 CUG block	CBFb RUNX1 block	KCNH2 3.1 inh	PLK1 PBD inh	KCNH2 WT inh	VDR inh
COc1ccc(Cc2nnc(NC(=O)c3c(-c4ccccc4)noc3C)s2)cc1	3%	-4%	11	-16%	5	2%
COc1ccc(C2(c3ccc(OC)cc3)NC(=O)N(CC(=O)Nc3ccc(OC(F)F)cc3)C2=O)cc1	3%	nt	nt	-4%	-83*	-10%
O=C(CCCCC(=O)Sc1ccccc1)Sc1ccccc1	nt	nt	9	?	-12	79µM*
COc1ccc(Nc2nnc(-c3ccc(C)c(S(=O)(=O)N4CCOCC4)c3)c3ccccc23)cc1	nt	nt	nt	nt	nt	-10%
O=C(Nc1ccccc1)C(Cl)C(=O)c1ccccc1 (centres undefined)	-9%	nt	-4	1.5µM*	0	?
CC(C)Sc1nsc2nc(=O)c(/C=C3\C=Nc4ccccc43)c(N)n12	9%	-13%	-2	27µM*	-7	5%
CCOC(=O)N1CCN(C(=O)c2cnc(Nc3ccccc3OC)c3ccccc23)CC1	0%	17%	-193*	-8%	2	6%
NS(=O)(=O)c1ccc(Oc2ccc(S(N)(=O)=O)cc2)cc1	4%	6%	10	2%	-12	-8%
CCOC(=O)/C(=C\c1cn(C)c2ccccc12)[N+](=O)[O-]	-15%	-3%	0	1.7µM*	-2	50µM*
O=S1OCCN1c1ccccc1 (centres undefined)	-7%	nt	15	34µM*	2	0%
CC(=O)c1cc2c(cc1NC(=O)c1cnn(-c3ccc(C)cc3)c1-n1cccc1)OCO2	nt	nt	nt	nt	nt	-1%
CCCn1c(Nc2nc3ccccc3n2C)nc2ccccc21	12%	-20%	-10	0%	-1	2%
CCOC(=O)c1sc(N2N=C(C)/C(=C\c3ccc(OCC(=O)OC)cc3)C2=O)nc1C	0%	-10%	-1	13µM*	3	?
CCN(CC)CCCNC(=O)C1CCC(CNS(=O)(=O)c2c(C)cc(C)cc2C)CC1 (centres undefined)	1%	nt	-12	5%	10	12%
O=S(=O)(CCSc1nc2ccccc2o1)c1nc2ccccc2s1	-9%	4%	-8	?	-24	-25%
COC(=O)Cc1c(C)c2ccc3c(c2oc1=O)CN(Cc1ccccc1OC)CO3	nt	nt	nt	nt	nt	5%
Oc1cccc(/C=N/N2CCCCC2)c1O	-2%	nt	7	5%	-6	-3%
CCC(CC)c1nnc(NC(=O)C2CC(=O)N(CCc3ccc(OC)c(OC)c3)C2)s1 (centres undefined)	nt	nt	18	2%	-4	0%
O=C(NCCCN1CCc2ccccc2C1)Nc1ccc(Cl)cc1	-2%	1%	-87*	-16%	-6	-10%
CCCN(CCC)CCCNC(=O)c1sc2nc3n(c(=O)c2c1C)CCC3	nt	nt	nt	nt	nt	4%
Cc1ccccc1NC(=O)CSc1[nH]c(=O)cc(C)c1C#N	0%	1%	-3	21µM*	-7	-6%
CCCC[C@@H]1C=C(C(=O)O)[C@H](c2ccc(C)cc2)N1S(=O)(=O)c1ccc(C)cc1	nt	nt	-40	-14%	7	-15%
COCC(=O)Nc1cc(Sc2ccccc2)ccc1N=C(NC(=O)OC)NC(=O)OC	nt	nt	nt	nt	nt	1%
C=CCN(C(=O)CSc1nc2ccsc2c(=O)n1Cc1ccc(C(=O)O)cc1)c1ccccc1	nt	nt	11	-13%	-254*	nt
Cn1c(=O)c2c([nH]c(=S)n2Cc2ccc(Cl)cc2)n(C)c1=O	10%	nt	8	11µM*	37	79µM*
SMILES	MBNL1 CUG block	CBFb RUNX1 block	KCNH2 3.1 inh	PLK1 PBD inh	KCNH2 WT inh	VDR inh
O=C(Nc1nc(-c2ccc3c(c2)OCCO3)cs1)c1ccc(Br)o1	nt	nt	-74*	-30%	-11	nt
NC(=O)c1ccccc1NC(=O)CN1CCN(Cc2ccccc2)CC1	2%	nt	-77*	1%	-35	16%
CCn1c(SCC(=O)Nc2ccccc2F)nnc1-c1ccoc1C	0%	nt	-118*	1%	0	-1%
COc1ccc(Nc2cc(C)c3cc([N+](=O)[O-])ccc3n2)cc1	?	nt	-99*	-9%	-7	4%
CC1=C(C(=O)NCCc2ccc(Cl)cc2)C2(CCCCC2)OC1=O	nt	nt	nt	nt	nt	8%
N#C/C(=C\c1ccc(Cl)cc1)C(=O)NC1CC1	nt	nt	0	-11%	1	-28%
CCCOc1ccc(Br)cc1CSC(=N)N	-5%	?	-35	30µM*	21	-7%
COc1ccc(N=C2NC(=O)CS2)c([N+](=O)[O-])c1	?	12%	23	27µM*	nt	-2%
COc1ccccc1S(=O)Cc1ccc(C(=O)NCc2ccccc2Cl)o1 (centres undefined)	-1%	-2%	-6	27µM*	5	?
O=c1c2nnn(Cc3ccc(Cl)cc3)c2ncn1Cc1ccc(F)cc1	?	13%	-20	-1%	37	-4%
CC(=O)OC1C(=O)N(Cc2ccccc2)C1c1ccc(C)cc1 (centres undefined)	nt	nt	5	27µM*	6	-17%
CN(Cc1ccco1)c1ccnc(-c2cccc(C#N)c2)n1	nt	nt	nt	nt	nt	35µM*
CCOC(=O)c1ccc(NC(=O)CSc2nc3ncc(Br)c(C)c3[nH]2)cc1	nt	nt	nt	nt	nt	-3%
CCCC(=O)NCCc1c(I)[nH]c2ccc(OC)cc12	nt	5%	nt	nt	nt	-21%
CCOc1ccc(S(=O)(=O)N(C)CC(=O)N2CCCC2)cc1	2%	nt	-100*	-20%	-9	-12%
COc1ccccc1-n1cnc2cc(C(=O)NC3CCCC3)ccc21	-13%	-4%	-91*	-9%	-14	8%
CCc1nnc2c3ccccc3nc(N3CCN(c4cc(C)ccc4C)CC3)n12	nt	nt	nt	nt	nt	6%
Cc1ccc(CN2CCC(c3cc(-c4ccc(Cl)cc4)n[nH]3)CC2)cc1	1%	nt	-102*	-13%	-84*	-23%
c1ccc(Oc2nc(NC3CCCCC3)c3[nH]cnc3n2)cc1	nt	7%	nt	nt	nt	4%
COc1ccccc1/C=C/C(=O)NNC(=O)c1cc(C)oc1C	nt	nt	2	-14%	8	?
Cc1ccc(CNC(=O)CSc2nc3[nH]ncc3c(=O)[nH]2)cc1	-6%	2%	-3	27µM*	-3	-23%
Oc1ccc(OCc2ccccc2)cc1	nt	-4%[21.7 µM]	nt	nt	nt	-6%

Assay outcomes: PubChem BioAssay, National Center for Advancing Translational Sciences (NCATS)
